PAX8 reporter = PAX8 transcriptional activity inhibition. 360,000 compounds, 1.2% hits. RMG-I TPO-luciferase reporter, SteadyGlo, 24 h. inhibition, % at 12.6 µM;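 active means mean replicate inhibition at least 60% with every replicate also reaching 60%; inconclusive means only one of the two criteria is met; inactive means mean below 60% and not all replicates reaching 60%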;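 further: luciferase light reporting Pax8 driven TPO promoter activity; plate controls were median of neutral control wells for no effect and mitoxantrone controls for full effect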
Shn3 inh set2 = Schnurri-3 reporter inhibition in Clone20 osteoblasts; Clone20 osteoblast Shn3 3'UTR firefly luciferase, 24 h; inhibition, % at 12.5 µM; 360,000 compounds, 0.52% hits; AID 588674;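 active means mean inhibition of at least 75% with every replicate also reaching 75%; inconclusive means mean inhibition at least 75% but some replicate below; inactive means mean inhibition below 75%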;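 further: 0% = median of neutral control wells and 100% = pilot-screen positive control compound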
Peg3 prom inh = inhibitors of Peg3 promoter; 360,000 compounds, 1.7% hits; inhibition, % at 20 µM; HeLa PEG-Prom luciferase reporter, luminescence, overnight; AID 588405;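 active means inhibition of at least 50% at 20 µM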
EBV LMP1 NFkB = Epstein-Barr LMP1 NF-kappaB reporter inhibition | LMP1-induced NF-kappaB luciferase reporter cells, luminescence | inhibition, % at 12.5 µM | 350,000 compounds, 0.69% hits | AID 504558; in the data active means inhibition above about 41%; inconclusive means no clear call, values can overlap the other calls;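 further: 0% = neutral control wells and 100% = reference inhibitor control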
HIF-2a inh = HIF-2a inhibition; 360,000 compounds, 0.72% hits; AID 624352; inhibition, % at 18.8 µM; 786-0 RCC cells HIF-2a reporter, luciferase luminescence, overnight;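 active means inhibition of the luminescence signal of 40% or more relative to plate controls, in a single-dose primary screen at 18.75 µM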
TRPM1 prom inh = inhibitors of MITF-driven TRPM1 promoter in melanoma cells | SK-MEL-5 TRPM1 promoter luciferase, 24 h | inhibition, % at 12.5 µM | 330,000 compounds, 0.83% hits | AID 488899;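 active means mean inhibition across replicates of 60% or more, whatever share of single replicates reaches that level; inconclusive means some that reach 60%, reason not given; inactive means mean inhibition across replicates below 60%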
An asterisk follows results filed as active; ? = inconclusive; / = not tested or not shown. Most compounds without a hit are left out; they make up all but 2.8% or so of the library.

SMILES	PAX8 reporter	Shn3 inh set2	Peg3 prom inh	EBV LMP1 NFkB	HIF-2a inh	TRPM1 prom inh
CC1CCCN(C(=O)Cc2cn(Cc3cccc(Cl)c3)c3ccccc23)C1 (centres undefined)	64*	12	34	-6	19	15
O=c1c(O)c(-c2ccc(O)c(O)c2)oc2cc(O)cc(O)c12	-47	-195	-35	90*	-33	-21
CO[C@H]1CN(C)C(=O)c2ccc(NC(C)=O)cc2OC[C@@H](C)N(Cc2ccccn2)C[C@H]1C	-5	/	/	/	/	/
COc1ccccc1C(=O)Nc1ccc2c(c1)C(=O)N(C)[C@@H]1CC[C@@H](CC(=O)NCc3ccc(Cl)c(Cl)c3)O[C@H]1CO2	93*	/	/	/	/	/
O=C(NC1CCCCC1)C12CC3CC(C1)CC(n1cncn1)(C3)C2	/	12	12	78*	28	-3
Cc1ccc(S(=O)(=O)Nc2ccc3c(c2)CC(=O)N([C@@H](C)CO)C[C@H](C)[C@@H](CN(C)C(=O)Nc2cccc4ccccc24)O3)cc1	13	/	/	/	/	/
COc1ccccc1-c1ccc2c(c1)[C@@H]1[C@@H](CCN1C(=O)C1CCCCC1)[C@@H](CO)N2	105*	/	/	/	/	/
COc1ccc2c3c([nH]c2c1)[C@@H](CO)N(C)CC31CCN(C(=O)Nc2c(C)noc2C)CC1	-2	/	/	/	/	/
O=C(O)c1ccc(/C=C(\c2nc3ccccc3[nH]2)c2nc3ccccc3s2)cc1	1	-37	-35	-3	-49	7
CC(=O)O[C@@H]1C[C@H]2C(C)=C[C@H]3OC(=O)[C@@H](C)[C@H]3C[C@H]2[C@]1(C)O	-7	-12	-3	-7	-16	0
CN(C)C(=O)C[C@H]1CC[C@@H](NS(=O)(=O)c2ccccc2)[C@H](CO)O1	-6	/	/	/	/	/
COc1ccccc1-n1c(SCC(=O)N2CCCCC2)nc(O)c(Cc2ccccc2)c1=O	-19	-4	97*	3	2	-5
C=CCNc1nc(N2CCOCC2)c(C#N)c2c1CN(C)CC2	/	97*	15	-13	18	6
O=C(C1CCC1)N1CCCCN2[C@H](CO)[C@H](c3ccc(C#CC4CCCC4)cc3)[C@H]2C1	39	/	/	/	/	/
O=C(N[C@H]1CC[C@@H](CCn2cc(C3(O)CCCC3)nn2)O[C@@H]1CO)C1CCCC1	21	/	/	/	/	/
CN1C(=O)/C(=C/c2cn(CC(=O)NCc3ccco3)c3ccccc23)NC1=S	15	/	/	/	/	/
CN1C(=O)c2cc(NC(=O)C3CCCC3)ccc2OC[C@@H]2O[C@H](CC(=O)NCc3ccccc3F)CC[C@H]21	-17	/	/	/	/	/
CCOC1CCCC(n2cnc3c(=S)nc[nH]c32)O1 (centres undefined)	83*	2	11	0	8	-2
COc1ccc(C(CCN2CCCC2)c2c(OC)cc(OC)c3c(-c4ccccc4)cc(=O)oc23)cc1 (centres undefined)	14	-2	8	-27	1	67*
COc1ccc(NC(=O)N[C@H]2C=C[C@H](CC(=O)NCc3ccccn3)O[C@@H]2CO)cc1	-11	/	/	/	/	/
COc1cc(C2C(C#N)=C(N)Oc3cc4c(cc32)OCO4)cc(OC)c1OC (centres undefined)	96*	-7	-23	7	22	77*
CCOc1ccc2nc(NC3=NC(c4ccc(OC)cc4)CC(=O)N3)nc(C)c2c1 (centres undefined)	/	49	62*	-8	14	?
CCc1nc2ccc(C(=O)NC3CCN(Cc4ccccc4)CC3)cn2c1N(CC)Cc1cccc(Br)c1	9	-3	94*	/	10	/
C[C@H]1CCCCO[C@H](CN(C)Cc2ccc(Cl)c(Cl)c2)[C@@H](C)CN([C@@H](C)CO)C(=O)c2cc(NS(=O)(=O)c3ccc(F)cc3)ccc2O1	35	/	/	/	/	/
COc1ccc(CC(=O)Nc2cccc(-c3nnc(-c4ccc(C)cc4)o3)c2)cc1OC	/	65	111*	19	-13	62*
SMILES	PAX8 reporter	Shn3 inh set2	Peg3 prom inh	EBV LMP1 NFkB	HIF-2a inh	TRPM1 prom inh
O=C1N[C@@H](Cc2c[nH]c3ccccc23)COC(=O)[C@@H](Cc2ccc(F)cc2)CC/C=C/C[C@@H]1CC(=O)N(CCO)Cc1ccccc1	75*	24	19	1	-23	28
O=C(c1ccccc1)N1C[C@@H]2[C@H](c3ccccc31)[C@@H](CO)N2C(=O)c1cccc(F)c1	-11	/	/	/	/	/
Cc1ccc(S(=O)(=O)N(C)C[C@H]2OCCCC[C@@H](C)Oc3ccc(NC(=O)NC(C)C)cc3C(=O)N([C@H](C)CO)C[C@@H]2C)cc1	-14	/	/	/	/	/
COc1ccc2c3c([nH]c2c1)[C@@H](CO)NCC31CCN(C(=O)C2CCCC2)CC1	-12	/	/	/	/	/
C[C@H](CO)N1C[C@H](C)[C@H](CN(C)Cc2ccc3c(c2)OCO3)Oc2ccc(NC(=O)C3CC3)cc2CC1=O	-3	/	/	/	/	/
Cc1[nH]n2c(=O)cc(-c3ccc([N+](=O)[O-])cc3)nc2c1-c1ccccc1	35	-5	58*	-2	13	-4
COc1ccc(-n2c(-c3cc(-c4ccccc4)sc3N)n[nH]c2=S)cc1	1	-19	87*	-10	-6	-15
CCOc1cccc(C(=O)Nc2ccc3oc(-c4cccnc4)nc3c2)c1	-11	-6	-9	15	-40	7
CCCC[n+]1ccn(C2=C([O-])c3ccccc3C(=O)/C2=N\S(=O)(=O)c2ccc(Br)cc2)c1	8	45	9	8	1	94*
CCC(=O)N1[C@H](CN(CC)C(=O)c2ccc(F)cc2)[C@@H](c2ccccc2)[C@@H]1CO	6	/	/	/	/	/
N#C[C@@H]1N[C@@H](CO)[C@H]1c1ccc(C#CC2CCCC2)cc1	2	/	/	/	/	/
Cc1sc(NC(=O)c2ccco2)nc1-c1ccc2c(c1)CC(C)N2C(=O)C1CC1 (centres undefined)	/	63	55*	43*	-187	16
Fc1ccc(-n2nnc(-c3cnc4ccccc4c3)n2)cc1	-40	46	52*	?	21	16
CCCNC(=O)C[C@H]1C[C@H]2c3cc(NS(=O)(=O)c4ccc(F)cc4)ccc3O[C@H]2[C@@H](CO)O1	-8	/	/	/	/	/
C[C@@H]1CN([C@@H](C)CO)S(=O)(=O)c2ccc(C#Cc3ccncc3)cc2O[C@@H]1CN(C)C(=O)C1CCCCC1	76*	/	/	/	/	/
COC(=O)c1sccc1NC(=O)c1c(F)c(F)c(F)c(F)c1F	8	14	67*	/	37	/
